Results: PubChem BioAssay AID720513 (Broad Institute, 2013)
Among all 2,100 compounds or so, about 480 (23%) were called active. Inconclusive results (about 5%) are left out.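 How the source made its calls: active means fitted curve reaches 40% activation at or below the top valid concentration, in every replicate test; inconclusive means replicate tests disagree on the call; inactive means the rest, including activity in the opposite direction.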 The list is a sample of the results. Results with a measured potency or affinity are listed apart.

assay: PGC1a acetylation increase, cellular AlphaLISA – cell-based, cherry-picked samples, set 6, dose response (AID 720513); settings: U2OS PGC1a acetylation AlphaLISA, overnight, 0 = neutral, -100 = inhibitor control; series mostly up to 19.5 µM; activation (acetylation increase): at the top concentration;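 further: cells made to overexpress flag tagged PGC1a plus GCN5 acetyltransferase by viral infection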

Activation (acetylation increase), inactive:
CCN(CC(=O)NCc1ccc(Cl)cc1)C(=O)CSCC(=O)Nc1ccc(C)cc1 -34%
Cc1nnc2sc(-c3ccc(NC(=O)c4ccc(-c5ccc(Cl)cc5Cl)o4)cc3)nn12 -15.2%
CCC(=O)NCc1c(C)c(C)n(Cc2ccccc2)c1-n1cccc1 14.2%
Cc1ccc(S(=O)(=O)OCCC2=CC(=O)CCN2Cc2ccccc2)cc1 -13.4%
COc1ccc(S(=O)(=O)N2CCCCN3[C@@H](CO)[C@@H](c4ccc(C5=CCCCC5)cc4)[C@@H]3C2)cc1 16.8%
Cc1ccc(S(=O)(=O)N2CCCCC2C(=O)O)cc1 (centres undefined) -66.4%
CN(C)CC(=O)N[C@H]1CC[C@H](CCNC(=O)Nc2ccc(Cl)cc2)O[C@H]1CO 0.988%
CCOC(=O)N1CCN(C(=O)c2cc(S(=O)(=O)N3CCCC3)cn2C)CC1 14.9%
CCCc1nnc(NC(=O)CN2CCOCC2)s1 -3.15%
CNC[C@@H]1Oc2cc(C#CCC3CCCC3)ccc2S(=O)(=O)N([C@H](C)CO)C[C@H]1C -9.01%
COc1ccc(-c2noc(CCC(=O)N3CCN(c4cccc(C)c4C)CC3)n2)cc1 16.8%
O=C(N/N=C/C=C\c1ccccc1[N+](=O)[O-])c1cccnc1 11%
COc1ccc(COc2cc(-c3cccc(OC)c3)nc3ccc(NC(=O)c4cccnc4)cc23)cc1 12%
CC(=O)N1N=C(c2ccco2)CC1c1ccco1 (centres undefined) -18.8%
CCC1SC2=NC(C)=C(C(=O)OC)C(c3cccs3)N2C1=O (centres undefined) 9.25%
COc1ccc(S(=O)(=O)N[C@@H]2CC[C@H](CCNC(=O)c3ccccc3F)O[C@H]2CO)cc1 16.6%
O=c1c(Cl)c(Cl)cnn1Cc1nnc(-c2ccc(Cl)cc2)o1 -89.1%
CCC(=O)N(C)C[C@@H]1Oc2cc(C#Cc3cccnc3)ccc2S(=O)(=O)N([C@H](C)CO)C[C@H]1C -30.7%
C=CCc1ccc(OCCCCNC(C)CC)c(OC)c1 (centres undefined) 1.82%
O=C1CN(C(=O)Cn2ncc(Cl)c(Cl)c2=O)c2ccccc2N1 -101%
CSCC(O)Cn1[nH]c(=O)c2cc(Cl)c(Cl)cc2c1=O (centres undefined) -20.6%
Cc1cc(S(=O)(=O)NC(C)C)ccc1OCC(=O)Nc1ccc2c(c1)OCCO2 6.52%
O=C(/C=C/c1ccccc1)CC(O)(c1ccccc1)C(F)(F)C(F)F (centres undefined) -99.5%
Cc1ccc(C2CC2c2n[nH]c(=S)n2-c2ccc(Cl)cc2)cc1 (centres undefined) 4.31%
CCCNC(=O)c1nnsc1S(=O)c1ccc(Cl)cc1 (centres undefined) -98.5%
O=C(Nc1ccccc1)c1nnsc1S(=O)c1ccc(Cl)cc1 (centres undefined) -86.1%
Cc1ccc(-n2nc3ccc(N)cc3n2)cc1 31%
CCC(=O)N(C)C[C@@H]1Oc2ncc(-c3ccc(C(=O)N(C)C)cc3)cc2C(=O)N([C@H](C)CO)C[C@@H]1C -3.52%
CSc1n[nH]c(NC(=O)c2c(-c3c(Cl)cccc3Cl)noc2C)n1 -24%
COc1ccc(OCC(=O)NNC(=O)c2c(-c3ccccc3Cl)noc2C)cc1 -14.9%
O=C(O)COc1ccc(/C=C2/SC(=S)N(Cc3ccccc3)C2=O)cc1 14.2%
CNC[C@@H](Cc1ccccc1)NC[C@@H](CC1CCCCC1)NCCCc1ccccc1 -100%
CCOC(=O)C1CCN(Cc2ccc(O)c3ncccc23)CC1 0.639%
Cc1cccc(NS(=O)(=O)c2cccc(C(=O)NCC(c3ccco3)N3CCCCC3)c2)c1 (centres undefined) -13%
COc1ccc(C(=O)C(CN2CCCC2)c2ccccc2)cc1 (centres undefined) -87%
CC(C)c1ccc(S(=O)(=O)N(C)C2(C)CCS(=O)(=O)C2)cc1 (centres undefined) 35.8% [at 10 µM]
CCCOc1cccc(C(=O)Nc2cc(NC(=O)c3ccco3)ccc2OC)c1 29.9%
CN(C)S(=O)(=O)N1CCC(Cc2ccccc2)CC1 -4.72%
CCCCNC(=O)c1ccc(CS(=O)(=O)c2ccccc2OC)o1 7.67%
O=C(Nc1ccc(F)cc1)N1CC(=O)N2[C@@H](CO)[C@@H](c3ccc(-c4ccccc4)cc3)[C@@H]2C1 26.6%
CC(C)c1ccc(CNc2ccc([N+](=O)[O-])cn2)cc1 34.8%
COc1ccc(-c2ccc(OC)cc2C(=O)O)cc1 14.8% [at 10 µM]
Cc1nc(NCCc2ccccc2)c2nnn(Cc3ccccc3Cl)c2n1 -5.82%
CSc1ncccc1C(=O)N1CCN(C(=O)c2ccccc2)CC1 4.96%
O=C(NC1CCCCCCC1O)c1ccccc1 (centres undefined) -13.7%
CO[C@@H]1CN(C)C(=O)c2cc(NC(C)=O)ccc2OC[C@@H](C)N(Cc2ccccc2C(=O)O)C[C@@H]1C -27.9%
Cc1cc(SCC(=O)NC(=O)NCc2ccco2)nc2ccccc12 23.1%
C=CCn1c(SCC(=O)NCc2ccccc2)nnc1-c1ccccc1O 20.6%
COc1ccc(OC)c(Nc2ccc(C(=O)O)cc2[N+](=O)[O-])c1 5.16% [at 10 µM]
COc1ccccc1/C=C/c1nc2ccc(OC(C)=O)cc2c(=O)o1 11.5%
C[C@@H]1CN([C@@H](C)CO)C(=O)c2cc(NC(=O)c3ccncc3)ccc2O[C@@H](C)CCCCO[C@@H]1CN(C)Cc1ccncc1 7.05%
CC(=O)Cc1nsc(NC(=O)c2cccc(F)c2)n1 -7.15%
CCCN1CCN(S(=O)(=O)c2ccc3c(c2)CC(C)N3C(=O)C2CC2)CC1 (centres undefined) 15.8%
c1ccc2c(-c3nn4nnnc4c4ccccc34)cccc2c1 38.8%
COCCCNC(=O)c1ccc(CSCc2ccc(C)cc2)o1 -6.72%
COc1ccc(-c2cnc3c(c2)C(=O)N([C@H](C)CO)C[C@@H](C)[C@@H](CN(C)C(=O)Nc2c(C)noc2C)O3)cc1 -25.8% [at 10 µM]
COc1cccc(NC(=O)N(C)C[C@@H]2OCc3ccccc3-c3c(n(C)c4ccccc34)C(=O)N([C@@H](C)CO)C[C@H]2C)c1 -5.27% [at 21 µM]
C[C@@H]1CN([C@H](C)CO)C(=O)c2cc(NC(=O)Cc3cn(C)c4ccccc34)ccc2O[C@@H]1CN(C)C(=O)Nc1ccccc1 5.4%
O=C(C[C@@H]1CC[C@@H]2[C@H](COC[C@@H](O)CN2S(=O)(=O)c2ccc(Cl)cc2)O1)N[C@@H]1CCN(Cc2ccccc2)C1 3.06%
CC(Nc1ccccc1)c1cc(Cl)ccc1O (centres undefined) -12.3%
O=C(c1ccc(N2CCCC2=O)cc1)N1CCCCCC1 30.5%
CO[C@H]1CN(C)C(=O)c2ccc(NC(=O)C3CCOCC3)cc2OC[C@@H](C)N(C)C[C@@H]1C 1.83%
Cc1cc(F)cc(-c2cc(C(=O)NCc3ccccc3)[nH]n2)c1 17%
COc1cc(NC(=O)CCN2CCN(C)CC2)cc(OC)c1 -15%
